From PubChem BioAssay
A selection: hits, their analogues and other compounds. The true share with any hit is near 19%.
DT40 TDP1 CPT: growth inhibition of DT40 Tdp1-/-;hTDP1 cells with camptothecin (screen for TDP1 inhibitors). actives 12% (n = 420,000). AID 686979. Potency, µM (series often up to 46.2 µM), for inactives: at the top dose activity change, negative = growth inhibition, usual class: inhibitors. chicken DT40 Tdp1-/-;hTDP1 cells + 20 nM CPT, ATP luminescence, 48 h; further: potency means the concentration at half of the fitted maximal effect; nearly all actives have a fitted effect of over 55% in size
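Chicken DT40 Tdp1-/- cells stably complemented with human TDP1 were seeded at 400 cells/well in medium containing 20 nM camptothecin, exposed to pin-transferred compounds, and grown at 37 °C for at least 48 hr. Viability was read as ATP luminescence.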
DT40 TDP1 no CPT: qHTS for Inhibitors of human tyrosyl-DNA phosphodiesterase 1 (TDP1): qHTS in cells in absence of CPT. DT40 Tdp1-/- hTDP1 cells, no CPT, ATP luminescence, 48 h. Potency, µM (titrated, usually from 46.2 µM), for the others: top-dose activity change, negative = growth inhibition, actives largely listed as inhibitors. actives 15% (n = 420,000). AID 686978, 2013; further: potency means the concentration at half of the fitted maximal effect; nearly all actives have a fitted effect of over 55% in size
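Cells were dispensed at 400 per well, compounds added by pin tool, plates incubated ≥48 hr at 37 °C, then CellTiter-Glo added for 30 min at room temperature before luminescence reading. Line: DT40 Tdp1-/- complemented with hTDP1; camptothecin omitted.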
HT1080 IDH1KD tx: toxicity to HT-1080 IDH1 knockdown cells (counter line); HT-1080 IDH1 knockdown viability, ATP luminescence, 48 h; Potency, µM (series often up to 46.1 µM), without a hit: at the top dose activity, negative = toxicity, most hits filed as cytotoxic; actives 2% (n = 360,000);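 further: potency means the concentration at half of the fitted maximal effect; 0% = DMSO wells and -100% = cell-free medium wells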
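IDH1KD HT-1080 cells, 750/well, RPMI + 5% FBS; compound pinned after 2 h settling; 48 h, 37 °C; CellTiter-Glo luminescence; % activity normalised to DMSO and no-cell wells; curves fitted, classed by r2 and efficacy.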
HT1080-NT tox: kills 2HG-producing HT-1080-NT fibrosarcoma cells | Potency, µM (highest dose often 46.1 µM), inactives show at the highest dose activity, negative = less viability, most hits filed as cytotoxic | actives 1.6% (n = 360,000) | AID 686970 | HT-1080-NT fibrosarcoma viability, CellTiter-Glo ATP luminescence, 48 h;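 further: NT is the 2HG producing partner of a matched IDH1 knockdown line; potency means the concentration at half of the fitted maximal effect; 0% = DMSO-treated cells and -100% = media-only wells without cells; nearly all actives have a fitted effect of over 55% in size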
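Luminescent CellTiter-Glo readout after 48 hours of compound exposure at 37 degrees C defined viability of HT-1080-NT cells. Activity was normalized to DMSO wells and cell-free media wells; concentration-response curves were fitted and assigned curve classes.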
ELG1 repair inh: inhibitors of ELG1-dependent DNA repair in HEK293T cells; HEK293T ELG1-luciferase reporter, luminescence, 16 h; DNA damage induced by 5-fluorouridine; Potency, µM (titrated, usually from 46.1 µM), without a hit: at the highest dose activity change, negative = inhibition, actives largely listed as inhibitors; actives 2.3% (n = 330,000); further: potency means the concentration at half of the fitted maximal effect; nearly all actives have a fitted effect of over 55% in size
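Quantitative HTS, concentration-response format. 2,000 cells/well co-treated with 5-fluorouridine and compound, 16 hr in 5% CO2 at 37 °C; ONE-Glo luminescence read after 30 min.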
IL-1B inflam inh: blocks inflammasome-driven IL-1 beta release | THP-1 LPS/ATP IL-1B secretion, AlphaLISA, 16 h; hits give low values | AID 743279 | activity change, % at 57.5 µM | actives 4.7% (n = 360,000); in the data active means activity change below about -50%; inconclusive means mostly about -30% to -49%
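THP-1 cells pretreated 1 hr with compounds (up to 57.5 uM final), then stimulated with LPS (250 ng/mL final) plus ATP (1.25 mM final); secreted IL-1B measured by AlphaLISA after 16 hr, decreased signal indicating inhibition.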
Numbers without * were called inactive; u = inconclusive; x = no result shown; ! = not confirmed by another sample; [ ] = dose if it differs, or a comment. Unless noted, the call rests on the fitted dose curve; in most records, active means well fitted curve in the direction sought with a large enough effect; inconclusive means small, poorly fitted or top-dose-only effect, or another doubt; inactive means no such curve, though single readings can be large; an effect the other way counts as inactive or inconclusive. Unless noted, on the % scale 0 is the no-effect control and ±100 the full control effect.

SMILES | DT40 TDP1 CPT | DT40 TDP1 no CPT | HT1080 IDH1KD tx | HT1080-NT tox | ELG1 repair inh | IL-1B inflam inh
O=C(O)CSc1nc2ccccc2s1 | 14% | 16% | 1% | 1% | 6% | 15
O=c1[nH]c(C2CCN(S(=O)(=O)c3cccc([N+](=O)[O-])c3)CC2)nc2c1nnn2Cc1ccccc1 | 11% | u | -23% | u | u | 23
Fc1cccc2sc(Nc3nc4ccccc4s3)nc12 | u | 12µM* | -10% | -12% | u | 0
Cc1nc2ncc(Br)cc2[nH]1 | 2% | -3% | 14% | 7% | -18% | 0
Cc1cccc(OCCn2c(=S)[nH]c3ccccc32)c1 | 23µM* | u | u | -15% | -1% | -8
CCOC(=O)c1cc(-c2ccccc2)n(-c2cccc(C(=O)Nc3cccc(C)c3)c2)c1C | u | 23µM* | x | x | x | x
C=CCOc1cccc(/C=C2\C(=O)N(Cc3ccc(C)cc3)C(C)=C2C(=O)OC)c1 | u | 23µM* | -16% | -19% | u | -91*
CN(Cc1cccnc1)Cc1cn(C)nc1-c1cccc(Cl)c1 | u | 16µM*! | -1% | 0% | 8% | 0
O=C(O)c1cccc(-n2nc(-c3ccc(Cl)c([N+](=O)[O-])c3)c3ccccc3c2=O)c1 | u | 2% | -27% | -10% | 8% | -69*
CCOc1ccc(OCc2ccc(C(=O)NN)o2)cc1 | -5% | -27% | -4% | 3% | u | -23
COc1ccc(C2N(C(=O)c3ccccc3)CCN2C(=O)c2ccc(C)cc2)cc1 (stereo unspecified) | 29µM* | u | -23% | 0% | -12% | -13
C#CCOCCOCCOCCNc1nc(N2CCN(C(=O)[C@H](CCCCN)n3cc([C@@H](N)[C@H](C)CC)nn3)CC2)nc(N2CCN(C(=O)[C@H](CCC(=O)O)n3cc([C@@H](N)CCSC)nn3)CC2)n1 | 29% | 8% | 4% | 4% | 4% | 46
O=C(CN1C=NS(=O)(=O)c2ccc(C(F)(F)F)cc21)Nc1cccc(C(F)(F)F)c1 | -8% | 5% | x | x | x | x
COc1ccccc1C(c1c(O)nc(SC)[nH]c1=O)c1c(O)nc(SC)[nH]c1=O | -1% | -4% | 1% | -2% | x | -11
COc1ccc(C2NC(=O)N(C)C3=C2C(=O)N(c2cccc(C(=O)O)c2)C3)cc1 (stereo unspecified) | -13% | -5% | x | x | x | x
CC(C)CNC(=O)C1(C)CCCCCN1C(=O)c1cc2ccccc2s1 (stereo unspecified) | -21% | u | u | 1% | x | 27
COCCn1cnnc1SCC(=O)Nc1ccc(Br)cc1F | 3% | -12% | 10% | 7% | 13% | 18
COc1ccc(C(=O)Nc2ccc(C(=O)N3CCCC3)cc2)cc1[N+](=O)[O-] | 13% | 4% | -4% | 0% | 4% | u
Cc1ccc(S(=O)(=O)NCc2ccccc2)cc1C(=O)N1CCN(S(=O)(=O)c2ccccc2)CC1 | -28% | u | -5% | 3% | -6% | 14
CCOC(=O)C(C(=O)OCC)C1N=C(N)N=C2Oc3ccccc3N21 (stereo unspecified) | -11% | -15% | 10µM* | u | u | -4
CC(=O)N/C(=N\c1nc(C)cc(C)n1)Nc1ccc2ccccc2c1 | u | u | 17% | 18% | u | 30
C/C(=N\NC(=O)c1ccc(Br)cc1)C1C(=O)c2ccccc2C1=O | u | -27% | 1µM* | 2.2µM* | -2% | 5
Cc1cc(C)n2c(Nc3ccccc3)c(-c3ccc(C)o3)nc2n1 | u | u | 15% | 5% | x | x
Clc1ccccc1OCCn1ccnc1 | -17% | u | 18% | 2%[9.24 µM] | x | 0
COc1ccc(-c2nc3ccccc3n2Cc2ccccc2)cc1 | 18µM* | 8.2µM* | -24% | -13% | -16% | -1
SMILES | DT40 TDP1 CPT | DT40 TDP1 no CPT | HT1080 IDH1KD tx | HT1080-NT tox | ELG1 repair inh | IL-1B inflam inh
O=C1C=CC(=Nc2ccc(F)cc2)O1 | 2.3µM* | 4.6µM* | u | u | x | -51*
CN(C(=S)NC(=O)/C=C/c1ccc(F)cc1)C1CCCCC1 | 23% | -23% | 15% | u | -2% | -66*
Cc1ccc(NC(=O)CSc2nc(=O)n(Cc3ccncc3)c3c2CCC3)c(C)c1 | 5% | -17% | 9% | 11% | 3% | -14
CCCOc1ccc(-c2nonc2NC(=O)c2oc3ccc(C)cc3c2C)cc1OCCC | 9.2µM* | u | x | x | x | x
Cc1ccc2nc3c(cc2c1)CN(Cc1ccco1)C(=NCC1CCCO1)S3 (stereo unspecified) | u | u | 0% | 10% | u | -15
Cc1noc(C)c1C(=O)N1CCC2(CCN(Cc3nccs3)CC2)CC1 | 2% | -9% | x | x | x | x
COc1ccc(-c2cc(=O)c3c(OC)c(OC)c(OC)c(OC)c3o2)cc1 | 23µM* | 16µM* | 8% | 1% | x | u
CC(CCCN(C)C)C(Cc1ccccc1)c1ccccc1 (stereo unspecified) | u | u | 16µM* | u | x | -66*
COc1ccc(S(=O)(=O)N2CCN(C(=O)Nc3ccccc3OC)CC2)cc1 | -18% | 5% | 10% | 3% | -1% | 6
CC1CCCN(CC(=O)Nc2ccc(S(=O)(=O)N3CCCC3)cc2)C1 (stereo unspecified) | 3% | 13µM* | 2% | -6% | u | -8
CNc1ncnc2c1ncn2[C@H]1CN(Cc2ccc3c(c2)OCO3)C[C@@H](CO)O1 | 12µM* | u | 0% | 5% | x | -8
CCOc1ccc(C2=CC(=O)C[C@H](c3ccc(OC)cc3)C2)cc1 | -25% | -20% | 3% | 0% | u | -7
CCCCN(c1ccccc1)S(=O)(=O)c1cccc2cccnc12 | u | 15µM* | 0% | 9% | u | 33
O=C(Nc1nnc(Cc2ccccc2F)s1)Nc1ccccc1F | u | -21% | -23% | -10% | u | 23
